# Several values for one entry are separate records, joined by “and”; a condition that tells them apart may be missing. Equal values may be shown once. Where a name gives a salt, the structure may show the parent alone. Out of some 5,800 compounds screened, about 620 (11%) showed activity. The full list was thinned out, with actives kept by preference. Unmarked numbers belong to inactive results.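 The calls were made as follows: active = score above a cut-off or among the top three wells of a plate; in these data no inactive exceeds 0.85.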
# System: primary human hepatic stellate cells (donor 1)
# Experiment: scaled lipid accumulation score (0 = DMSO-like, 1 = nortriptyline-like); higher = stronger HSC inactivation (lipid re-accumulation), active = hit call of the paper
# Settings: 48 h
# Procedure: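 Primary lipid accumulation screen in primary human hepatic stellate cell myofibroblasts (donor 1, passage 8) in 384-well plates. 100 nL of library compound was pin-transferred into 30 µL medium in duplicate, and cells were treated for 48 h. The 'Scaled' score combines distance from plate baseline, toxicity and reproducibility penalties, and is normalised to nortriptyline (positive) and DMSO (negative) controls on each plate. A hit is defined as scaled >0.85 or among the top 3 wells per plate.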
# [1] = library stock concentration: 80 uM
# [2] = library stock concentration: 400 uM
# [3] = library stock concentration: 1 mM
# [4] = library stock concentration: 2 mM
# [5] = library stock concentration: 3.33 mM
# [6] = library stock concentration: 10 mM
structure (smiles),measurement,setting,value
"Cc1ccc2c(c1)C(=O)C1(O)CCN(c3ccccc3)C1=N2 (single isomer, unassigned; (-)) [(-)-Blebbistatin]",scaled lipid accumulation score,[1],≤ -0.001
same,scaled lipid accumulation score,[2],≤ -0.001
same,scaled lipid accumulation score,[3],≤ 0
same,scaled lipid accumulation score,[4],≤ -0.001
same,scaled lipid accumulation score,[5],≤ -0.009
same,scaled lipid accumulation score,[6],0.264
CCCCC/C=C\C/C=C\CC/C=C\CCCC(=O)OC [Pinolenic Acid methyl ester],scaled lipid accumulation score,[3],≤ 0
CC(C)(C)c1cnc(CSc2cnc(NC(=O)C3CCNCC3)s2)o1,scaled lipid accumulation score,[1],0.373
same,scaled lipid accumulation score,[2],0.262 and 0.17
same,scaled lipid accumulation score,[4],0.414 and 0.498
same,scaled lipid accumulation score,[5],0.468
same,scaled lipid accumulation score,[6],0.32 and 0.42 and 0.56
CN([C@@H](Cc1ccc(OS(=O)(=O)c2cccc3cnccc23)cc1)C(=O)N1CCN(c2ccccc2)CC1)S(=O)(=O)c1cccc2cnccc12,scaled lipid accumulation score,[1],≤ 0
same,scaled lipid accumulation score,[2],≤ 0
same,scaled lipid accumulation score,[4],≤ 0
same,scaled lipid accumulation score,[6],0.021
COC(=O)C1=CO[C@@H](C)[C@H]2CN3CCc4c([nH]c5ccccc45)[C@@H]3C[C@H]12 [Ajmalicine hydrochloride],scaled lipid accumulation score,,0.17
CCCCc1nn(-c2ccccc2C(F)(F)F)c(=O)n1Cc1ccc(-c2ccccc2S(=O)(=O)NC(=O)c2sccc2C)cc1,scaled lipid accumulation score,[6],≤ -0.001
c1ccc2c(-c3cnn4cc(-c5ccc(N6CCNCC6)cc5)cnc34)ccnc2c1,scaled lipid accumulation score,[1],0.107
same,scaled lipid accumulation score,[2],≤ -0.009
same,scaled lipid accumulation score,[4],0.656
same,scaled lipid accumulation score,[6],0.103
"CCCCCC(=O)CC[C@@H]1[C@@H](C/C=C\CCCC(=O)O)[C@@H](O)C[C@H]1O [13,14-dihydro-15-keto Prostaglandin F2.alpha.]",scaled lipid accumulation score,[3],≤ 0
NC(=O)c1cccc(-c2cc(Nc3ccc(OC(F)(F)F)cc3)ncn2)c1,scaled lipid accumulation score,[1],≤ 0
same,scaled lipid accumulation score,[2],≤ 0
same,scaled lipid accumulation score,[4],0.03
same,scaled lipid accumulation score,[5],≤ 0
same,scaled lipid accumulation score,[6],≤ 0 and 0.198
CCCCCCCCCCCCC(O)C(=O)O (stereo unspecified) [2-Hydroxymyristic acid],scaled lipid accumulation score,[3],0.03
CCCCCCCCCCCCC(O)C(=O)O (stereo unspecified) [2-Hydroxymyristic Acid],scaled lipid accumulation score,[3],≤ 0
CC1=CC(=O)c2ccccc2C1=O [Menadione] [listing 1 of 2 here],scaled lipid accumulation score,,0.873 (active)
"COC1=C(OC)C(=O)c2ccccc2C1=O [2,3-Dimethoxy-1,4-naphthoquinone]",scaled lipid accumulation score,[6],0.634
CC1=CC(=O)c2ccccc2C1=O [Menadione] [listing 2 of 2 here],scaled lipid accumulation score,[5],≤ 0
same,scaled lipid accumulation score,[6],0.707 and ≤ 0
same,scaled lipid accumulation score,library stock concentration: 11.6 mM,0.594
O=C1NC(=O)/C(=C/c2ccc3nccnc3c2)S1,scaled lipid accumulation score,[1],≤ -0.016
same,scaled lipid accumulation score,[2],≤ -0.016
same,scaled lipid accumulation score,[4],≤ -0.016
same,scaled lipid accumulation score,[6],≤ -0.016
COc1cc(CNC(=O)CCCC/C=C/C(C)C)ccc1O [(E)-Capsaicin],scaled lipid accumulation score,[6],≤ 0
COc1cc(CNC(=O)CCCC/C=C/C(C)C)ccc1O [E-capsaicin],scaled lipid accumulation score,[6],≤ 0
COc1cc(CNC(=O)CCCC/C=C/C(C)C)ccc1O [Capsaicin],scaled lipid accumulation score,,≤ 0
same,scaled lipid accumulation score,[3],≤ 0
same,scaled lipid accumulation score,[6],≤ 0
COc1cc(CNC(=O)CCCC/C=C/C(C)C)ccc1O [E-Capsaicin],scaled lipid accumulation score,library stock concentration: 16.4 mM,0.112
COc1c(C)c2c(c(O)c1C/C=C(\C)CCC(=O)OCCN1CCOCC1)C(=O)OC2 [Mycophenolate Mofetil],scaled lipid accumulation score,[5],≤ 0
same,scaled lipid accumulation score,[6],≤ 0
CC(C)c1cccc(C(C)C)c1N1C(=O)c2ccc(O)cc2C1=O,scaled lipid accumulation score,[6],0.259
CN(C)CC(C)(C)CNc1nn2c(-c3ccccc3)nnc2cc1C1CCC1,scaled lipid accumulation score,[2],≤ -0.005
same,scaled lipid accumulation score,[4],≤ -0.005
same,scaled lipid accumulation score,[6],0.159

# From the supplement of paper PMC9135407
